# Assay outcomes deposited in PubChem by National Center for Advancing Translational Sciences (NCATS).
# HPGD inh = blocks human HPGD enzyme activity; P15428; purified HPGD, NADH fluorescence kinetic, PGE2 substrate; Potency, µM, without a hit: at the highest dose activity change, negative = inhibition, actives largely listed as inhibitors; actives 4.3% (n = 150,000); AID 894; active means well fitted inhibition curve with a large enough effect, not every such curve was filed as active; inconclusive means small, poorly fitted or top-dose-only effect, or another doubt; inactive means no such curve, though single readings can be large or run the other way; further: potency means the concentration at half of the fitted maximal effect
#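 20 nM HPGD preincubated 15 min at room temperature with compound in 50 mM Tris-HCl pH 8, 0.01% Tween 20. Started with 1 mM NAD+ and 30 uM prostaglandin E2; NADH fluorescence (360/450 nm) read 5 times over 30-s intervals, last minus first.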
# ALOX12 inhib = 12-hLO (ALOX12) enzyme inhibition; P18054; purified 12-hLO, xylenol orange hydroperoxide absorbance; Potency, µM (top dose mostly 57.1 µM), without a hit: top-dose activity change, negative = inhibition, usual class: inhibitors; actives 0.12% (n = 150,000); further: potency means the concentration at half of the fitted maximal effect; nearly all actives have a fitted effect of over 55% in size
# Target sequence (P18054 whole entry, looked up): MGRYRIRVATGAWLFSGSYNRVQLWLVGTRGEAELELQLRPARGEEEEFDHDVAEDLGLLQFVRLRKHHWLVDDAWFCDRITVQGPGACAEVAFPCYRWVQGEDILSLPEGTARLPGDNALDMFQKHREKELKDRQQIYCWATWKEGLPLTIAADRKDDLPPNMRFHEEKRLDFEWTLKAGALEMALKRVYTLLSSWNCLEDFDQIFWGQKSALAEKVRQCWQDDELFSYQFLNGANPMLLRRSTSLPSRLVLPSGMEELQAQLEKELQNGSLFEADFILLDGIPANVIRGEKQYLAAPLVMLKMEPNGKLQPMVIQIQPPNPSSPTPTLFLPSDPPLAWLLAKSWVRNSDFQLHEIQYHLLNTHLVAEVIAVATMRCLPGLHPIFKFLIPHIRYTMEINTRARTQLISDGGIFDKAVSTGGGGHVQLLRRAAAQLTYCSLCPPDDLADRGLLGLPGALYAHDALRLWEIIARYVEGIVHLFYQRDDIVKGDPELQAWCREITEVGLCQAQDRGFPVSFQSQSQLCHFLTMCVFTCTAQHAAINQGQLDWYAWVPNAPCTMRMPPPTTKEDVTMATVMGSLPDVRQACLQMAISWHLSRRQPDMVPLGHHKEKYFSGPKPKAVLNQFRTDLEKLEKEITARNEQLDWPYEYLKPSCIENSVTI
#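 Purified human 12hLO (150 nM), preincubated 15 min with compound, then 40 uM arachidonic acid for 30 min, room temperature, Hepes pH 7.0 with 0.01% Triton X-100. Hydroperoxide detected by ferrous iron/xylenol orange; 573/405 nm absorbance ratio gives reaction progress.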
# PNC inhibitor = inhibitors of perinucleolar compartment assembly | AID 2417 | activity change (PNC), negative = inhibition, % at 10 µM | actives 3.1% (n = 140,000) | PC3M PTB-GFP, PNC prevalence imaging, 16 h; stronger effect = lower value;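 active means readout at or below -70, meaning at least 70% loss of cells showing the perinucleolar compartment, a nuclear body marking cancer cells; inconclusive means readout between -30 and a set limit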;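 further: plate controls were DMSO wells for no effect and camptothecin positive control wells for full effect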
#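 PC3M cells stably expressing PTB-GFP, 750–1000 cells/well, treated 16 h at 37 °C with compound (23 nl of library stock), in duplicate. After paraformaldehyde fixation and Hoechst stain, imaged at 20x; PNC prevalence scored by image analysis.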
# ALDH1A1 inh = inhibitors of human aldehyde dehydrogenase 1A1 | P00352 | actives 7.3% (n = 220,000) | AID 1030 | Potency, µM (doses to about 75.3 µM), without a hit: at the top dose activity, negative = inhibition, most hits filed as inhibitors | Purified ALDH1A1, NADH fluorescence, propionaldehyde substrate; active means well fitted inhibition curve with a large enough effect, not every such curve was filed as active; inconclusive means small, poorly fitted or top-dose-only effect, or another doubt; inactive means no such curve, though single readings can be large or run the other way;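 further: potency means the concentration at half of the fitted maximal effect; plate controls were no enzyme wells and a reference inhibitor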
# IMPase cell inh = membrane-permeable compound that blocks inositol monophosphatase; P97697; CHO-M1 cells, IP1 accumulation, HTRF TR-FRET ratio; inhibition (IP1 accumulation), % at 46.1 µM; 120,000 tested, under 10 active; AID 901; active means well fitted curve in the direction sought with a large enough effect in the signal ratio, not every such curve was filed as active; inconclusive means small, poorly fitted or top-dose-only effect, or a change in a side signal; inactive means no such curve, though single readings can be large or run the other way; the % refers to the signal ratio;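 further: cells stimulated with carbachol in lithium chloride buffer; plate controls were DMSO basal wells for no effect and reference inhibitor wells for full effect; higher means more IMPase inhibition seen as more IP1 and lower FRET ratio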
#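 The IP-One HTRF competitive assay in carbachol-stimulated CHO-M1 cells quantifies cellular IP1. Compounds spanned up to 46 uM final, and activity is expressed as AC50 from concentration-response fits of the ratio and donor data.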
# IMPase Li cell = IMPase inhibition in cells with lithium potentiation; AID 1457; actives 0.35% (n = 210,000); Potency, µM (top dose mostly 59.4 µM), for inactives: top-dose activity, negative = IMPase inhibition, most hits filed as inhibitors; CHO-M1 cells, IP1 TR-FRET (IP-One), carbachol + lithium;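 further: IP1 builds up when IMPase is blocked and the TR-FRET signal falls; potency means the concentration at half of the fitted maximal effect; plate controls were basal vehicle for no effect and high inhibitor control for full effect; nearly all actives have a fitted effect of over 50% in size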
#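 CHO cells stably expressing M1 receptor (2000/well) were cultured 16–30 h, then exposed to compounds with a small lithium addition for 30 min at 37C. IP1 was measured by TR-FRET competition; AC50 from Hill fits.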
# * marks the source's active call; other numbers are inactive results; u = inconclusive; x = no result given; [ ] = dose if it differs, or a comment. Most compounds without a hit are left out; they make up all but 11% or so of the library. Unless noted, the call rests on the fitted dose curve; in most records, active means well fitted curve in the direction sought with a large enough effect; inconclusive means small, poorly fitted or top-dose-only effect, or another doubt; inactive means no such curve, though single readings can be large; an effect the other way counts as inactive or inconclusive. Unless noted, on the % scale 0 is the no-effect control and ±100 the full control effect.
SMILES,HPGD inh,ALOX12 inhib,PNC inhibitor,ALDH1A1 inh,IMPase cell inh,IMPase Li cell
CN(C(=O)COC(=O)c1ccc2c(c1)NC(=O)CS2)C1CCS(=O)(=O)C1 (centres undefined),-8%,-2%,29,5%,2,-1%[38.3 µM]
c1ccc2sc(Nc3nc4cc5c(cc4s3)OCO5)nc2c1,u,1%,-124*,u,x,-11%
Cc1ccccc1-c1nccc(NCc2cccnc2)n1,x,x,x,u,x,0%
O[C@@H](c1cc(-c2ccc(Cl)cc2)nc2ccccc12)[C@@H]1CCCCN1,x,1%[11.4 µM],x,x,x,x
S=c1[nH]nc(-c2cc(-c3ccco3)[nH]n2)n1-c1ccccc1Cl,32µM*,u,32,7.1µM*,-10,-13%[38.3 µM]
O=C(O)c1ccc(Cl)c(NC(=S)NC(=O)c2ccccc2[N+](=O)[O-])c1,x,x,x,22µM*,x,-1%
N[C@@H](Cc1ccccc1)c1nnc2sc(SCc3ccccc3)nn12,28µM*,-2%,24,28µM*,u,30%[38.3 µM]
O=C(Cc1ccccc1)N1CCN(C(=O)c2ccco2)CC1,-3%,1%,6,20µM*,9,12%
CN(C)c1ccc(-c2ccc3ncnc(-n4ccnc4)c3c2)cc1,x,x,x,u,x,6%
Cc1ccc(O)c(N=CC2=C(O)c3ccccc3C2=O)c1,u,-12%,u,u,u,10µM*
O=C(c1cc2ccccc2o1)c1nc2c(n1O)CCCCC2,14µM*,-14%,u,-1%,8,3%[38.3 µM]
CCC(C)NC(=O)[C@H](CSCc1ccccc1)N1Cc2ccccc2C1=O (some centres undefined),-7%,-2%,-82*,-5%,x,8%
CN1CCN(c2cc(-c3ccccc3Cl)ncn2)CC1,x,x,x,-2%,x,-1%
O=C(CSc1nnc(-c2ccc(F)cc2)o1)N1CCN(C(=O)c2ccco2)CC1,-3%,-2%,-14,-11%,-4,-4%[38.3 µM]
O=C(c1ccco1)n1nc(-c2cccnc2)nc1NCc1ccco1,x,x,x,u,x,4%
CCOC(=O)C1(CCc2ccccc2)CCN(C(=O)c2cnc(C)cn2)CC1,x,x,x,u,x,1%
O=C(NCc1ccncc1)C1COc2ccccc2O1 (centres undefined),-1%,-2%,-16,4%,2,-1%[38.3 µM]
CSc1nc2c(c(=O)[nH]1)C(c1ccccc1Cl)CC(=O)N2 (centres undefined),x,x,x,13µM*,x,-6%
COc1ccc(-n2c(SCC(=O)NCC3CCCO3)nc3ccccc32)cc1 (centres undefined),10µM*,-2%,5,u,-3,16%[38.3 µM]
CCCCC(=O)NCCc1c(Cc2ccccc2)[nH]c2ccccc12,16µM*,-6%,x,u,8,14%
COc1ccc(NCc2cc3cc(OC)ccc3[nH]c2=O)cc1,-17%,-25%,-22,8.9µM*,3,20%[38.3 µM]
COc1ccc(COC(=O)N/N=C2/C[C@@H](O)[C@@H](O)[C@@H]3[C@@H]4C(=O)N(Cc5ccccc5)C(=O)[C@H]4CC[C@H]23)cc1,x,x,x,10%[13.5 µM],x,x
CCNc1ncc2nc(-c3ccc(F)cc3)c(=O)n(C)c2n1,x,x,x,u,x,-22%
CC(=O)Oc1oc(-c2ccccc2)nc1/C=N/c1ccccn1,22µM*,0%,13,u,1,46%[38.3 µM]
COc1ccc(-c2oc3ncn4nc(-c5cccc(C)c5)nc4c3c2-c2ccc(OC)cc2)cc1,x,x,x,x,5,x
Brc1ccc2nc(-c3cccs3)c(NCC3CCCO3)n2c1 (centres undefined),x,x,x,7.9µM*,x,12%
Clc1ccc(C2CC(c3ccccc3)Nc3ncnn32)cc1 (centres undefined),0%,3%,-30,1%,-1,33%[38.3 µM]
Cc1ccc(/C=C(\C#N)C(=O)Nc2cccc(Br)c2)o1,x,x,x,x,-16,x
N#Cc1c(-c2ccccc2)nc(SCC(=O)Nc2nnc(C(F)(F)F)s2)[nH]c1=O,x,x,x,-5%,x,11µM*
